Assay outcomes (PubChem BioAssay)
TIM10 inh – inhibits growth of TIM10 yeast strain; S. cerevisiae TIM10 strain growth, BacTiter-Glo luminescence, 24 h; inhibition, % at 10 µM; actives 1.4% (n = 330,000); AID 463195;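 active means inhibition of 40% or more at the single tested concentration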;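 further: wild-type TIM10 isogenic control strain grown at permissive 25 °C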
NALP3 yeast inh – NALP3 inhibition in yeast; Yeast reconstituted NLRP3/ASC/caspase-1, beta-gal luminescence, 24 h; inhibition, % at 10 µM; actives 0.39% (n = 330,000);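 active means inhibition of 50% or more; inactive means inhibition below 50%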;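 further: plate controls were induced DMSO wells for no effect and uninduced yeast grown without galactose for full effect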
tim23-1 inh – inhibits growth of tim23-1 mutant yeast; actives 1.3% (n = 330,000); inhibition, % at 20 µM; S. cerevisiae tim23-1 growth, BacTiter-Glo luminescence, 24 h;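 active means growth inhibition of the mutant yeast at or above 50%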;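 further: temperature-sensitive mutant grown at 25 °C; plate controls were DMSO-treated mutant yeast for no effect and medium wells lacking yeast for full effect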
tim10-1 inh – growth inhibitors of tim10-1 mutant yeast; S. cerevisiae tim10-1 ts strain growth, BacTiter-Glo, 24 h; inhibition, % at 20 µM; actives 2.2% (n = 330,000);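 active means inhibition of at least 40%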;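 further: mutant grown at 25 °C; 0% = DMSO wells with yeast and 100% = wells holding no yeast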
NALP1 yeast inh – blocks the NALP1 inflammasome reconstituted in yeast | S. cerevisiae NALP1/ASC/caspase-1 growth, X-gal OD620, 72 h | inhibition, % at 10 µM | actives 0.61% (n = 280,000); in the data active means inhibition mostly above about 24%, no sharp cut-off; inactive means mostly below about 32%
tim10-1 confirm – confirmation of tim10-1 mutant yeast growth inhibitors; shares compounds with tim10-1 inh; actives 56% (n = 7,400); S. cerevisiae tim10-1 ts strain growth, BacTiter-Glo, 24 h; inhibition, % at 20 µM; AID 463213;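 active means inhibition of yeast growth at or above a set limit in either of two repeat tests at 20 µM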;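 further: tim10-1 mutant grown at permissive 25 °C to find synthetic lethal compounds; 0% = DMSO yeast wells and 100% = medium wells without yeast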
An asterisk follows results filed as active; / = no result given. Rows were chosen to be rich in hits. Some 4.1% of all compounds tested hit in one or more screens of this group.

SMILES	TIM10 inh	NALP3 yeast inh	tim23-1 inh	tim10-1 inh	NALP1 yeast inh	tim10-1 confirm
Cc1ccc(-c2nc3cccnc3s2)cc1NS(=O)(=O)c1ccc2c(c1)OCCO2	16.2	-19.2	34.8	27.3	9.4	/
CCN(CC)c1ccc(/C=c2\sc3nnc(-c4ccccc4Cl)n3c2=O)cc1	4.5	5.3	14.5	15.0	7.1	/
CC(C)C(=O)N1CCC2(CC1)Oc1ccc(F)cc1C(=O)C21CC(c2ccc(Cl)cc2)=NO1 (stereo unspecified)	-15.6	5.0	6.5	46.9*	14.1	21.5
Cc1ccc(-n2[nH]c(C)c(/C=N/Nc3ccc([N+](=O)[O-])cc3[N+](=O)[O-])c2=O)cc1	24.2	23.3	33.8	48.8*	15.4	34.9*
O=C(CSc1cccc2cccnc12)N1CCCC1	-2.7	23.6	45.5	42.0*	15.5	34.5*
CC(C)(C)NC(=O)NC(=O)COc1ccc(Br)cc1Br	18.6	20.5	47.7	46.0*	32.0	33.6*
O/N=C(\c1ccc(Cl)cc1Cl)c1ncc(C(F)(F)F)cc1Cl	39.0	-17.8	26.6	40.0	-5.1	50.0*
O=C(Cn1c(O)c(/C=C2\C=Nc3ccc(Br)cc32)sc1=O)N1CCCC1	33.8	-29.3	39.8	51.6*	10.4	30.4
CCOC(=O)c1ccc(S(=O)(=O)Nc2cc(C(C)(C)C)no2)cc1	9.7	-14.4	24.4	40.9*	-1.8	14.7
C/C(=N/NC(=O)c1cc2ccccc2cc1O)C1C(=O)c2ccccc2C1=O	20.1	13.0	26.8	46.8*	-5.3	32.3*
CCCCN1C(=O)c2ccc(C(=O)Nc3ccccc3N3CCOCC3)cc2C1=O	19.3	9.5	-11.6	42.8*	-1.0	-3.7
CC(C)OCCCn1c(=S)[nH]c2ccc(N3CCOCC3)cc2c1=O	15.3	6.7	7.4	45.4*	4.7	6.1
Cc1cc(C)cc(OCCCOc2cccc3cccnc23)c1	26.5	33.5	36.6	42.1*	14.5	33.1*
O=C(NCCO)c1cc2c([nH]c3ccccc32)c(-c2ccccc2)n1	15.4	10.5	22.9	43.4*	18.7	13.8
COc1ccc(N2C(=O)CSC2c2ccccc2F)c(OC)c1 (stereo unspecified)	26.3	-14.8	16.0	22.1	-8.9	/
N/C(=N\OC(=O)CC1CCCCC1)c1ccc([N+](=O)[O-])cc1	29.1	-7.3	44.8	70.3*	9.5	51.1*
O=C1OC(c2ccco2)=N/C1=C\c1ccc(-c2cccc(C(F)(F)F)c2)o1	26.7	9.8	28.5	45.8*	21.6	22.7
O=C(NCc1ccc(F)cc1)c1ccncc1	4.8	3.9	-10.2	-4.0	19.2	/
CC(C)C(=O)Nc1nnc(-c2ccccc2)o1	4.8	17.3	-1.8	7.2	0.6	/
O=C(NCCN1C(=O)S/C(=C\c2ccccc2F)C1=O)C1=COCCO1	27.3	8.0	46.3	38.4	/	/
COC(=O)COc1ccc(-c2nccc(-c3ccccn3)n2)cc1	29.7	21.1	18.7	43.4*	3.3	31.2*
O=C(NC(=S)Nc1ccccc1N1CCCC1)c1ccccc1[N+](=O)[O-]	/	/	/	/	11.0	/
CC(C)NC(=O)c1c(O)c2cccc3c2n(c1=O)CCC3	2.6	13.9	2.7	18.3	4.9	/
CCOC(=O)N1CCN(C(=O)CCc2c(C)nc3c(c(C)nn3-c3ccc(C)c(C)c3)c2C)CC1	29.7	15.4	30.4	40.0	24.3	35.5*
COc1ccc(C(=O)NC(NC(=S)Nc2ccc(S(N)(=O)=O)cc2)C(Cl)(Cl)Cl)cc1 (stereo unspecified)	4.7	7.5	14.6	3.8	-6.6	/
SMILES	TIM10 inh	NALP3 yeast inh	tim23-1 inh	tim10-1 inh	NALP1 yeast inh	tim10-1 confirm
C=C1CCC[C@]2(C)C[C@H]3OC(=O)C(CNC(CC)CO)[C@H]3CC12 (stereo partly specified)	15.8	-82.7	35.0	52.0*	16.0	45.1*
CCOc1cc(C2Nc3cccc4cccc(c34)N2)ccc1O	32.1	12.2	37.3	50.9*	2.4	29.4
Cc1ccccc1CSCCNC(=O)Nc1ccccc1	31.1	9.3	31.2	17.9	-10.0	/
COc1ccc(C(=O)NC(=S)Nc2ccccc2N2CCOCC2)cc1Br	27.4	16.7	48.0	35.3	36.0	/
COC(=O)C1=C(C)N(C)C(=S)N(C)C1c1cccc(Br)c1 (stereo unspecified)	25.0	19.4	44.4	41.5*	11.9	27.4
Cn1nc(C(=O)NCCc2ccc(S(N)(=O)=O)cc2)c2ccccc2c1=O	0.7	3.1	-0.8	1.7	6.8	/
CCOC(=O)c1sc(/N=C/c2ccc(O)cc2O)cc1C	2.7	-9.8	17.5	11.8	26.9	/
COc1ccc(CN(Cc2ccccn2)S(=O)(=O)c2ccc(-n3cnnn3)c(OC)c2)cc1	4.3	5.6	14.9	14.5	-13.0	/
Cc1ccc(Sc2ccc([N+](=O)[O-])cc2[N+](=O)[O-])nc1	25.6	26.0	36.3	40.3*	18.2	37.3*
Clc1ccc2[nH]c3c(c2c1)CCc1cn[nH]c1-3	28.3	11.7	20.6	-0.4	-0.3	/
CC1CCCC(n2c(=S)[nH]c3ccccc3c2=O)C1C (stereo unspecified)	39.2	18.9	27.9	41.8*	0.8	31.2
CCOc1ccc(OCC)c(S(=O)(=O)N2CCCCC2C)c1 (stereo unspecified)	20.2	-0.7	46.0	42.6*	9.2	10.9
Cc1ccc(-c2cc(-c3ccco3)c3c(N)c(C(=O)NN)oc3n2)cc1	7.1	2.0	29.6	23.0	-9.1	/
Cc1ccc(C(=O)Nc2nc(-c3ccccc3)c(-c3ccccc3)o2)cc1	24.6	-0.3	30.7	40.5*	16.2	17.9
Cc1nc2ccc(S(=O)(=O)c3ccc4nc(C)[nH]c4c3)cc2[nH]1	-5.1	14.1	-3.6	-24.5	19.2	/
O=C(O)Cc1sc(Nc2ccccc2)nc1-c1ccc(Cl)cc1	13.5	5.6	24.7	40.4*	-1.6	23.1
Cc1[nH]c2ccccc2c1C(O)CN1CCN(c2cccc(C(F)(F)F)c2)CC1 (stereo unspecified)	25.8	-6.0	-3.2	54.6*	8.7	48.3*
Cn1cc(C(=O)CCl)c2ccccc21	/	/	/	/	-3.9	/
O=C(COC(=O)/C=C/c1ccccc1)NCCNC(=O)COC(=O)/C=C/c1ccccc1	7.7	2.6	15.9	12.4	/	/
CN(CC(=O)NCc1ccccn1)S(=O)(=O)c1ccc2ccccc2c1	5.8	2.2	-1.4	9.6	4.6	/
O=C(CNC(=O)c1ccc(Cl)c([N+](=O)[O-])c1)OC1CCCCC1=O (stereo unspecified)	7.4	15.5	9.2	17.6	/	/
CCC1=C/C(=C/c2sc3ccccc3[n+]2CC)CC(C)(C)C1	29.7	23.1	37.7	41.6*	0.0	35.4*
